Screening data as filed in PubChem.
HT1080 IDH1KD tx – toxicity to HT-1080 IDH1 knockdown cells (counter line) | Potency, µM (highest dose often 46.1 µM), for the others: top-dose activity, negative = toxicity, most hits filed as cytotoxic | HT-1080 IDH1 knockdown viability, ATP luminescence, 48 h | 360,000 compounds, 2% hits;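 note: potency is the fitted concentration of half-maximal effect; 0% = DMSO wells and -100% = cell-free medium wells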
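IDH1KD HT-1080 cells, 750/well, RPMI + 5% FBS; compound pinned after 2 h settling; 48 h, 37 °C; CellTiter-Glo luminescence; % activity normalised to DMSO and no-cell wells; curves fitted, classed by r2 and efficacy.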
DT40 TDP1 no CPT – qHTS for Inhibitors of human tyrosyl-DNA phosphodiesterase 1 (TDP1): qHTS in cells in absence of CPT; DT40 Tdp1-/- hTDP1 cells, no CPT, ATP luminescence, 48 h; Potency, µM (highest dose often 46.2 µM), without a hit: top-dose activity change, negative = growth inhibition, actives largely listed as inhibitors; 420,000 compounds, 15% hits; note: potency is the fitted concentration of half-maximal effect; nearly all actives have a fitted effect of over 55% in size
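Seeded 400 DT40-hTDP1 cells/well (vehicle DMSO, no 20 nM CPT); pinned compounds; ≥48 hr at 37 °C; CellTiter-Glo luminescence as viability measure.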
HT1080NT lethal – kills 2HG-producing HT-1080-NT fibrosarcoma cells; HT-1080-NT fibrosarcoma viability, CellTiter-Glo ATP luminescence, 48 h; Potency, µM (doses to about 46.1 µM), inactives show at the top dose activity, negative = less viability, most hits filed as cytotoxic; 360,000 compounds, 1.6% hits; AID 686970;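 note: NT is the 2HG producing partner of a matched IDH1 knockdown line; potency is the fitted concentration of half-maximal effect; 0% = DMSO-treated cells and -100% = media-only wells without cells; nearly all actives have a fitted effect of over 55% in size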
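Compounds were tested in concentration-response format on HT-1080-NT cells for 48 hours at 37 degrees C. Cell viability came from CellTiter-Glo luminescence; curves were classified by r2, response magnitude and activity.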
TDP1 cell CPT – DT40-hTDP1 cell growth loss with CPT; chicken DT40 Tdp1-/-;hTDP1 cells + 20 nM CPT, ATP luminescence, 48 h; Potency, µM (highest dose often 46.2 µM), for the others: at the highest dose activity change, negative = growth inhibition, hits mostly inhibitors; 420,000 compounds, 12% hits; AID 686979; note: potency is the fitted concentration of half-maximal effect; nearly all actives have a fitted effect of over 55% in size
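Chicken DT40 Tdp1-/- cells stably complemented with human TDP1 were seeded at 400 cells/well in medium containing 20 nM camptothecin, exposed to pin-transferred compounds, and grown at 37 °C for at least 48 hr. Viability was read as ATP luminescence.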
IL1B secr inh – blocks inflammasome-driven IL-1 beta release | AID 743279 | 360,000 compounds, 4.7% hits | activity change, % at 57.5 µM | THP-1 LPS/ATP IL-1B secretion, AlphaLISA, 16 h; active compounds read low; in the data active = activity change below about -50%; inconclusive = mostly about -30% to -49%
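Secreted IL-1B measured by AlphaLISA bead assay after 16 h compound exposure of THP-1 cells; compounds (final up to 57.5 uM) added 1 h before LPS (250 ng/mL) and ATP (1.25 mM) stimulation; lower signal means less secretion.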
An asterisk follows results filed as active; i = inactive; ? = inconclusive; nt = not tested or not shown; [ ] = dose if it differs, or a comment. Shown are actives, neighbours in structure and some others; about 19% of the full set was active somewhere. Unless noted, calls come from the whole dose curve; as a rule, active = well fitted curve in the direction sought with a large enough effect; inconclusive = small, poorly fitted or top-dose-only effect, or another doubt; inactive = no such curve, though single readings can be large; an effect the other way counts as inactive or inconclusive. Unless noted, % is set by controls: 0 for no effect and ±100 for the full control effect.

SMILES	HT1080 IDH1KD tx	DT40 TDP1 no CPT	HT1080NT lethal	TDP1 cell CPT	IL1B secr inh
CC(=O)N1CCN(c2nnc(-c3ccccc3)c3ccccc23)CC1	-2%	3%	-2%	-11%	0
COc1ccc(CNCCC(c2ccc(F)cc2)c2ccc(OC)cc2)cc1 (configuration not stated)	21µM*	10µM*	21µM*	12µM*	nt
O=C(CC[C@H]1O[C@@H](n2ccc(=O)[nH]c2=O)[C@H](O)[C@@H]1O)NCc1ccccc1	4%	-4%	1%	3%	1
CCCNC(=O)C1(C)CCCN(Cc2cccc3ccccc23)C1 (configuration not stated)	-20%	?	-16%	?	-18
CCN1CCN(C(=O)c2ccc3c(c2)N(Cc2ccccc2F)C(=O)c2ccccc2S3=O)CC1 (configuration not stated)	nt	?	nt	-2%	nt
COc1cc(CN2CCCC(c3nc(-c4ccncc4)ncc3-c3ccccc3)C2)ccc1O (configuration not stated)	nt	-5%	nt	-9%[9.04 µM]	nt
O=S(=O)(c1ccc(F)cc1)N(CCO)CC(O)Cn1c2ccccc2c2ccccc21 (configuration not stated)	18µM*	16µM*	?	?	-4
CN1C(=O)C(O)(CC(=O)/C=C/C=C/c2ccccc2)c2ccccc21 (configuration not stated)	0%	?	9%	?	?
COc1cccc(CNC(=O)C2CCN(S(=O)(=O)c3cn(C)cn3)CC2)c1	nt	-5%	nt	1%	nt
C=C1CCN([C@H](C(=O)NCc2ccco2)C(C)C)S(=O)(=O)c2ccccc21	4%	-18%	8%	-16%	-3
COc1cccc(NC(=O)N(C)C[C@@H]2Oc3cc(Br)ccc3S(=O)(=O)N([C@@H](C)CO)C[C@H]2C)c1	6%	-9%	9%	1%	8
COc1ccc2c(c1)c1ncn(Cc3ccco3)c(=O)c1n2C	-19%	13µM*	-15%	-5%	-13
CCOC(=O)N1CCC(NC(=O)c2cnn(-c3ccc(OC)cc3)c2C2CCN(C(=O)OC(C)(C)C)CC2)CC1	nt	?	nt	18µM*	nt
CC(=O)N1CCCc2cc(S(=O)(=O)N3CCCC(C(=O)N4CCN(c5cc(C)ccc5C)CC4)C3)ccc21 (configuration not stated)	?	6.5µM*	?	6.5µM*	-78*
Cc1nnc2sc(SCc3cccc(Cl)c3)nn2c1=O	-21%	?	-17%	-8%	-100*
NC(=O)Cn1cc(/C=N\NS(=O)(=O)c2ccc(F)cc2)c2ccccc21	-29%	23µM*	-19%	-3%	i
Clc1cccc(-c2nnc3n2CCCCC3)c1	3%	-2%	-6%	8%	-4
O=C(Nc1ccc2c(c1)OCO2)c1cc(C2CC2)on1	8.2µM*	-19%	?	-13%	-3
CCCCCCN1C[C@H](n2cc(C3CC3)nn2)[C@@H](O)C[C@@H]1c1ccc(C)cc1	?	12µM*	?	21µM*	-5
CN1/C(=C\C(=O)C[n+]2cccc(Br)c2)C(C)(C)c2ccccc21	-43%	5.8µM*	-28%	4.6µM*	-2
COc1cccc(OCC(=O)N(Cc2nc(-c3ccc(Cl)cc3)no2)C(C)C)c1	?	23µM*	?	8.2µM*	-6
COc1ccc(Nc2nn(-c3ccc(OC(F)(F)F)cc3)nc2C(C)=O)cc1	nt	-5%	nt	-20%	nt
CCCCC(=O)N/N=C/c1ccc(N2CCOCC2)c([N+](=O)[O-])c1	-12%	-6%	2%	-9%	2
Cc1ccc(Cl)cc1NC1=C/C(=N\S(=O)(=O)c2cccs2)c2ccccc2C1=O	4.6µM*	2.9µM*	3.7µM*	5.2µM*	-99*
